Data from PubChem BioAssay (NCI).
Compounds without any hit were thinned out: in the full panel of roughly 83,000, 20% have a hit.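 For each line, cells grew in 96-well plates with the test compound present at a single concentration for 48 hours.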 Values without a mark were called inactive. The source made the active and inactive calls.

What follows are compounds tested on NCI-H522 lung (assay: NCI-60 one-dose screen, 48 h (100 = growth as untreated, 0 = no growth, -100 = all killed)). Settings: 10 µM unless noted.
Method: Growth inhibition of the NCI-H522 human Non-Small Cell Lung tumor cell line is measured as a screen for anti-cancer activity. Cells are grown in 96 well plates and exposed to the test compound for 48 hours. Compounds are tested at a single concentration, which is 10^-5 M for most compounds. The reported endpoint is percent growth (GI% or GIPRCNT), where numbers from 0 - 100% represent growth inhibition, and numbers from -100% - 0 represent cell death. For example, a value of 40 represents 60% growth inhibition. A value of 0 means no net growth occurred over the course of the experiment. A value of -40 indicates 40% of cells at the beginning of the experiment died by the end of the experiment. A value of -100 means all cells are dead at the end of the experiment.
NCI-60 Human Tumor Cell Lines Screen was performed using the standard one-dose NCI protocol, which is described in more detail at https://dtp.cancer.gov/discovery_development/nci-60/default.htm.
Compounds with GIPRCNT values below 10 were considered active. Activity score was based on GIPRCNT using the following formula: […]
Score is 0 for GIPRCNT values of 100 or above, 50 for GIPRCNT values of 0, and 100 for GIPRCNT values of -100.

SMILES	growth
Fc1cc(C2=NNC(c3ccc[nH]3)C2)ccc1-n1ccc(C(F)(F)F)n1 (stereo not given)	73.6%
COc1ccc(-c2nc(SCCC(C)C)nc(N/N=C(/C)c3ccc(C)cc3)c2C#N)cc1	87.2%
Cc1cc(C)n(Nc2nc3ccccc3[nH]c2=O)c(=O)c1C#N	93.3%
C=C(C)[C@@H]1CC[C@]2(CO)CC[C@]3(C)[C@H](CC[C@@H]4[C@@]5(C)CCCNC(C)(C)[C@@H]5CC[C@]43C)[C@@H]12	64.2%
NNC(=O)/C(=C\c1ccc([N+](=O)[O-])cc1)CC(=O)c1ccc(Cl)c(Cl)c1	77.2%
c1cnc2nc3c(cc2c1)oc1ccccc13	89.1%
O=C(NCCN1CCOCC1)OCc1nc2nc(Cl)nc(N3CCOCC3)c2[nH]1	-29.8% (active)
CCC1(CC)NC(=O)c2c(c3ccc(Cl)c(Cl)c3n2C)C1C#N (stereo not given)	86.5%
O=c1[nH]c(=O)[nH]c(=S)[nH]1	94.6%
S=c1[nH]cccc1-c1nnc2n1Nc1nc3ccc(Cl)cc3cc1CS2	82.6%
COc1c(Cl)cc(Cl)c2ccc(C=C3C(=O)N(C)C(=O)N(C)C3=O)nc12	92.2%
CCCN=C(N)c1ccc(NC(=O)c2ccc(C(=O)Nc3ccc(C(N)=NCCC)cc3)cc2)cc1	95%
CS(=O)(=O)OCCN(CCOS(C)(=O)=O)c1ccc(/C=N/Nc2ccc([N+](=O)[O-])cc2[N+](=O)[O-])cc1	91.5%
CCOc1ccc(/C=N/Nc2cc(C)nc3ccc(Cl)cc23)cc1	58.4%
C#CC(=O)Nc1cccc(Nc2nc3c(c(NCc4ccccc4)n2)CCCC3)c1	-60.7% (active)
COc1ccc(C(=O)/C=C/c2cn(Cc3ccc(Cl)cc3)c3ccccc23)cc1	26.5%
CC(=O)Nc1ccc(C(=O)Nc2cc(-c3ccccc3)ccc2N)cc1	55.6%
COc1ccccc1/C=N/NC1=NC2C(N1)N(C)C(=O)N2C (stereo not given)	103%
CC1=CC[C@@H]2CC[C@]3(C)[C@H](CC[C@@H]4[C@@]5(C)CCCNC(C)(C)[C@@H]5CC[C@]43C)[C@H]2[C@@H]1C	96.1%
Fc1ccc2nc3c(cc2c1)CSc1nnc(-c2ccc[nH]c2=S)n1N3	86.8%

SMILES	growth
COc1ccccc1C(C[N+](=O)[O-])c1c(-c2ccccc2)[nH]c2cc(C)ccc12 (stereo not given)	27.8%
O=C1NC(=S)NC(=O)C1=Cc1cn(Cc2ccccn2)c2ccccc12	76.6%
Cn1c(=O)c2[nH]c(CCCc3nc4c([nH]3)c(=O)n(C)c(=O)n4C)nc2n(C)c1=O	112%
Cc1cc(NC(=O)c2cnc(N3CCN(CCOCCOCCOCCOCCC(=O)N[C@H](C(=O)N4C[C@H](O)C[C@H]4C(=O)N[C@@H](C)c4ccc(-c5scnc5C)cc4)C(C)(C)C)CC3)cn2)c2ncccc2c1	-15.6% (active)
C=C1C(=O)O[C@H]2[C@H]1CC/C(COC(=O)CCCCCC(=O)OC/C1=C/CC[C@@]3(C)O[C@H]3[C@H]3OC(=O)C(=C)[C@@H]3CC1)=C\CC[C@@]1(C)O[C@@H]21	-72.5% (active)
C=C1C(=O)O[C@H]2[C@H]1CC/C(CNC(=O)/C=C/c1ccc(Br)cc1)=C\CC[C@@]1(C)O[C@@H]21	-71.2% (active)
CC1(C)[C@H](O)CC[C@]2(C)[C@@H]1CC[C@@]13C[C@@H](CC[C@H]12)[C@@](O)(CO)C3	92.1%
C=C(C)[C@@H]1CC[C@]2(C=O)CC[C@]3(C)[C@H](CC[C@@H]4[C@@]5(C)CCCNC(C)(C)[C@@H]5CC[C@]43C)[C@@H]12	84.1%
Cc1[nH]n(-c2cccc(Cl)c2)c(=O)c1/C=C1\C=Nc2ccc(Br)cc21	29.2%
O=S(=O)(c1cccc(NC2=Nc3cccc4cccc2c34)c1)N1CCCC1	75.3%
O=C(Nc1cccc(Cl)c1)Oc1c(Br)c(Br)c(Br)c(Br)c1Br	58.8%
Clc1ccc(C2CC(c3cccc(Nc4ccncc4)c3)=NN2c2ccc(Cl)cc2)cc1 (stereo not given)	-44% (active)
COc1cc2c(cc1[N+](=O)[O-])-c1ccc([N+](=O)[O-])cc1/C2=N\O	51.2%
O=C(Nc1ccc(Nc2ncccn2)cc1)NC1C=c2ccccc2=CC1 (stereo not given)	99.3%
COc1nccnn1	109%
COc1ccc(C(=O)c2cc3c(N)c(C(=O)Nc4cccc5ccccc45)sc3nc2C)cc1	-28.8% (active)
ClCC1(Cn2cnc3c(Cl)nc(Cl)nc32)COC1	71.9%
CCCCCN1C=C/C(=C\C(=O)N(C)c2cccc3ccccc23)c2ccccc21	83.1%
BrC(Br)(Br)c1cnc2ccccc2n1	-61.3% (active)
CCNC(=O)c1[nH]cc(-c2ccc(OC)cc2)c1-c1cc(OC)cc(OC)c1	62.6%
